Assay outcomes from PubChem.
CYP2C19 activ: human CYP2C19 activators, primary screen, biochemical, luminescence | Cytochrome P450 2C19 (Homo sapiens), P33261 | recombinant CYP2C19, luciferin-H EGE luminescence; hits give high values; 0 = fully inhibited enzyme, 1 = untreated enzyme | activation factor at 5 µM | 96,000 tested, under 10 active | AID 1025, 2008;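 active means activation factor of at least 2 at 5 µM in the primary screen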;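 further: 0 = wells with 2.5 mM tranylcypromine and 1 = vehicle-only wells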
Target sequence (P33261 whole entry, looked up): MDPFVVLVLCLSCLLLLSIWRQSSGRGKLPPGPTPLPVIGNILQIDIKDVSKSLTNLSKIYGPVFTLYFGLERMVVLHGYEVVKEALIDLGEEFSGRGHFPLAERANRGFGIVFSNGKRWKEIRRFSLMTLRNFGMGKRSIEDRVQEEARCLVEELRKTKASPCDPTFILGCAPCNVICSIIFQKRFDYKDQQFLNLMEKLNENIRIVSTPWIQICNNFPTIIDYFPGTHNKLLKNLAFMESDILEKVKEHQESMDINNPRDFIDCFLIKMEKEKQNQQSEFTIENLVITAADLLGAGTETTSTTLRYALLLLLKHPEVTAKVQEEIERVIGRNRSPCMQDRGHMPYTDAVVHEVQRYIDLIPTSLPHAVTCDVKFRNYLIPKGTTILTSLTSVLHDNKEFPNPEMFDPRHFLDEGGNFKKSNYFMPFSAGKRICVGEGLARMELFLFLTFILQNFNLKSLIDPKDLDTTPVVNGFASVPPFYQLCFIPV
CYP2C9 act: human CYP2C9 activators, primary screen, biochemical, luminescence; Cytochrome P450 2C9 (Homo sapiens), P11712; recombinant CYP2C9, luciferin-H conversion; hits give high values; factor 1 = untreated enzyme, 0 = blocked; activation factor at 5 µM; actives 1.4% (n = 96,000);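 active means activation factor of 2 or more for CYP2C9 at a 5 µM dose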;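 further: 0 = sulfaphenazole-blocked wells and 1 = vehicle-only wells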
CYP2C19 inhib: blockers of cytochrome P450 2C19 activity – biochemical, luminescence, ADME assay, primary screen; CYP2C19 Supersomes, luciferin-H EGE luminescence, 30 min; inhibition, % at 5 µM; actives 21% (n = 96,000);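 active means CYP2C19 inhibition above a set limit at 5 µM in the primary screen, cut at about 50% in these data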;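 further: plate controls were negative control wells for no effect and 2.5 mM tranylcypromine positive control for full effect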
CYP2C9 inhib: blockers of cytochrome P450 2C9 activity – biochemical, luminescence, ADME assay, primary screen. CYP2C9 Supersomes, luciferin-H conversion. actives 20% (n = 96,000). inhibition, % at 5 µM. P11712;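 active means blocking of liver enzyme CYP2C9 beyond about 50% at 5 µM, limit read from the data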
Active calls of the source: *. Compounds with a hit are over-represented: about 31% of the library has one in this group of screens.

SMILES	CYP2C19 activ	CYP2C9 act	CYP2C19 inhib	CYP2C9 inhib
COc1ccc(S(=O)(=O)Cc2ccc(C(=O)N3CCN(C4CCCCC4)CC3)o2)cc1	1	0.3	2	66*
Cc1cccc(NC(c2ccc(O)cc2)c2ccc3ccc(C)nc3c2O)n1 (stereo not given)	0.6	2*	42	-99
Cc1csc(SCC(=O)Nc2cc(S(=O)(=O)N3CCCC3)ccc2Cl)n1	0.7	0.5	31	54*
CCCC1Cc2nc(N3CCCCC3)c(C#N)cc2CO1 (stereo not given)	0.3	0.1	73*	86*
Cc1nn(Cc2ccccc2)c(N)c1C#N	0.9	1	15	1
O=C1c2ccccc2C(=O)N1CCc1nc(-c2cccnc2)no1	0.5	0.7	51*	26
O=C(Cc1ccc(F)cc1)N(c1ccccc1)C1C=CS(=O)(=O)C1 (stereo not given)	0.8	1.1	16	-6
Cc1occc1-c1nnc(SCC(=O)c2ccc(F)cc2)o1	0.2	0.7	84*	32
N#Cc1nc(COc2ccccc2F)oc1NCc1ccc(F)cc1	0.4	0.3	55*	72*
CCS(=O)(=O)N1CCCC(C(=O)NCCN(C)Cc2ccccc2)C1 (stereo not given)	1	1	-1	0
Oc1ccc(-c2[nH]ncc2-c2ccc(Cl)cc2)c(O)c1	0.1	0.1	92*	91*
O=C(COc1ccc2ccccc2c1)N1CCN(C(=O)c2cccnc2)CC1	1	1	3	4
c1ccc(OCc2nn3c(Cn4nnc5ccccc54)nnc3s2)cc1	0.8	0.9	25	8
CC(=O)Nc1ccc2c(c1)CCC2=O	1.1	1.2	-15	-17
O=c1c(F)cn(C2CCCO2)c(=O)n1Cc1ccccc1F (stereo not given)	0.2	0.6	84*	38
Cc1nn(-c2ccccc2)c(C)c1C(=O)OCC(=O)NC12CC3CC(CC(C3)C1)C2	0.3	0.7	68*	27
COc1ccc(Cl)c(Cn2c(NCCCO)nc3c2c(=O)n(C)c(=O)n3C)c1	1	0.9	2	7
O=C(NCc1ccccn1)C(F)(F)C(F)(F)C(=O)NCc1ccccn1	1.1	1.1	-9	-15
O=C(CSc1nnc(-c2ccccn2)n1Cc1ccco1)c1ccc(-c2ccccc2)cc1	1	0.7	0	28
COc1ccccc1NC(=O)C(O)C(O)C(=O)Nc1ccccc1OC (stereo not given)	0.8	3.2*	21	-216
COC(=O)c1cncc(O)c1	0.9	1.2	6	-23
COc1cc2c(=O)n(-c3ccc(C)cc3)c(=O)n(CC(=O)c3ccc4c(c3)OCO4)c2cc1OC	1	1	4	2
CCc1ccc(NC(=O)CSc2nc3ccccc3c(=O)n2CCCC(=O)N2CCCC2)cc1	0.6	0.6	37	38
COc1ccc(C(=O)N2CCN(C(C)=O)CC2)cc1S(=O)(=O)NCc1ccc(Cl)cc1	1.1	1.2	-14	-19
O=C(NNC(=O)c1ccccc1Br)c1ccc(Cl)c(Cl)c1	0.8	2.2*	24	-123
SMILES	CYP2C19 activ	CYP2C9 act	CYP2C19 inhib	CYP2C9 inhib
COc1ccc(CNC(=O)c2cc(-c3cccs3)on2)cc1	0.7	0.5	29	47
CC(=O)NN1C(=O)/C(=C\c2ccc(C)cc2)SC1=S	0.5	1	52*	-3
COc1ccc(Cl)cc1N(CC(=O)Nc1ccccc1C(=O)NCc1ccco1)S(C)(=O)=O	0.5	0.5	46	51*
O=C(C(Cc1ccccc1)n1cccc1)N1CCCCC1 (stereo not given)	0.6	1.1	45	-6
COc1ccc(OC)c(-c2cc(C(=O)NCc3ccco3)no2)c1	0.9	2.9*	9	-191
CCN(CC)S(=O)(=O)c1ccc(C(=O)NCc2n[nH]c(=S)n2Cc2ccccc2)cc1	1.1	0.9	-7	14
CCOc1ccc(NC(=O)c2cc3c(=O)n(C)c4ccccc4c3n2C)cc1	0.7	0.2	32	84*
O=C(Cn1cnc2c(cnn2-c2ccccc2)c1=O)N1CCCc2ccccc21	1	1.1	-3	-5
CCCS(=O)(=O)n1nc(-c2ccc(C)cc2)cc1N	0.1	0.3	91*	67*
O=C(CCNS(=O)(=O)c1cccc2nonc12)NCCc1ccc(Cl)cc1	0.3	1.9	74*	-92
CCc1ccc2[nH]c(O)c(N=Nc3nc(-c4ccccc4)cs3)c2c1	0.9	0.9	12	12
Cc1ccc(N(CC(=O)NCc2ccncc2)S(C)(=O)=O)cc1Cl	0	0.1	99*	89*
COc1ccc(C)cc1-n1nnnc1SCC1CCCO1 (stereo not given)	0	0.4	98*	55*
COC(=O)CCSCc1cn2cc(Cl)ccc2n1	0.7	1	31	-1
O=C(COc1cc(Cl)c(Cl)cc1Cl)NCCN1CCOCC1	0.4	0.9	65*	6
COCCn1c(C)cc(C(=O)CSc2ccc3ccccc3n2)c1C	0.3	1.6	68*	-63
COC(=O)c1sccc1NC(=O)CN(C)NS(=O)(=O)c1ccc(Cl)cc1	0.8	0.9	15	11
CCC(CC)C(=O)NCCc1cc2ccc(OC)cc2[nH]c1=O	1	0.9	2	9
CCSc1nc(-c2ccc(OC)cc2)n(-c2nc3ccccc3s2)n1	0.9	0.5	12	54*
CC(C)(C)n1ncc2c(=O)n(CC(=O)N3CCN(c4ccccc4)CC3)cnc21	1	1	-1	1
Cc1nc2ccccc2n1C1CC(=O)N(Cc2ccccc2)C1=O (stereo not given)	0.7	0.7	31	32
Cc1cccc(NC(=O)c2cccc(NS(=O)(=O)c3ccc(Cl)cc3)c2)c1	0	0	99*	97*
CCOC(=O)C(C(=O)OCC)C(CC(=O)C1CC1)c1ccccc1 (stereo not given)	0.8	1	19	1
COC(=O)CN1C(=O)C(O)(CC(=O)c2cccc(Br)c2)c2ccccc21 (stereo not given)	0.6	0.9	41	12
CN1C(=O)CSc2ccc(NC(=O)NCCC3=CCCCC3)cc21	0.8	0.7	25	28
SMILES	CYP2C19 activ	CYP2C9 act	CYP2C19 inhib	CYP2C9 inhib
Cc1nc2ccccc2n2c(-c3ccccc3)c3c(=O)n(C)c(=O)n(C)c3c12	0.9	0.7	10	29
CC(C#N)On1c(SC(C)C#N)nc2ccccc2c1=O (stereo not given)	0.9	0.7	11	30
COc1ccc(N2CCN(C(=O)CN(Cc3ccc(Cl)cc3)S(C)(=O)=O)CC2)cc1	0.8	1	21	-2
CCOC(=O)c1nnc(-c2ccccc2)nc1NCc1ccccc1	0.9	0.6	12	37
Cc1ccc2c(c1)c1cccc3c1n2CCN3CCC(N)=O	0.7	0.3	31	74*
CC(C)CC(=O)Nc1cc(NC(=O)CC(C)C)cc(C(=O)NC(C)(C)C)c1	0.8	0.8	20	22
COc1ccc(C(C(=O)NC(C)(C)C)N(CC2CCCO2)C(=O)CCC(=O)Nc2cc(C)on2)cc1 (stereo not given)	0.5	0.2	51*	84*
